In all, about 5,500 compounds went through this assay and about 2,000 (36%) were called active. About 18% were inconclusive and are not listed. No stated cut-off is given here; in the data, active means normalized growth mostly below about 0.91 (no sharp cut-off); inconclusive means no clear call, values can overlap the other calls; inactive means mostly above about 0.92. Some of the results follow.
Test: chemical genetic growth profiling, strain panel (AID 1159580);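 further: tested at 20 µM; growth read once vehicle control cultures reached saturation at 30 °C; 1 = growth at the plate median or of vehicle wells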
Settings: growth OD
[1] = S. cerevisiae deletion strains, locus YAR019C, strain CDC15, stronger effect = lower value
[2] = S. cerevisiae deletion strains, locus YBL105C, strain PKC1, stronger effect = lower value
[3] = S. cerevisiae deletion strains, locus YBR135W, strain CKS1, stronger effect = lower value
[4] = S. cerevisiae deletion strains, locus YBR136W, strain MEC1, stronger effect = lower value
[5] = S. cerevisiae deletion strains, locus YBR160W, strain CDC28, stronger effect = lower value
[6] = S. cerevisiae deletion strains, locus YDL017W, strain CDC7, stronger effect = lower value
[7] = S. cerevisiae deletion strains, locus YDL028C, strain MPS1, stronger effect = lower value
[8] = S. cerevisiae deletion strains, locus YDL101C, strain DUN1, stronger effect = lower value
[9] = S. cerevisiae deletion strains, locus YDL108W, strain KIN28, stronger effect = lower value
[10] = S. cerevisiae deletion strains, locus YDL132W, strain cdc53, stronger effect = lower value
[11] = S. cerevisiae deletion strains, locus YDL214C, strain PRR2, stronger effect = lower value
[12] = S. cerevisiae deletion strains, locus YDR052C, strain DBF4, stronger effect = lower value
[13] = S. cerevisiae deletion strains, locus YDR054C, strain cdc34, stronger effect = lower value
[14] = S. cerevisiae deletion strains, locus YDR226W, strain ADK1, stronger effect = lower value
[15] = S. cerevisiae deletion strains, locus YDR477W, strain SNF1, stronger effect = lower value
[16] = S. cerevisiae deletion strains, locus YER123W, strain YCK3, stronger effect = lower value
[17] = S. cerevisiae deletion strains, locus YER133W, strain GLC7, stronger effect = lower value
[18] = S. cerevisiae deletion strains, locus YFL009W, strain cdc4, stronger effect = lower value
[19] = S. cerevisiae deletion strains, locus YFL029C, strain CAK1, stronger effect = lower value
[20] = S. cerevisiae deletion strains, locus YFR003C, strain YPI1, stronger effect = lower value
[21] = S. cerevisiae deletion strains, locus YFR019W, strain FAB1, stronger effect = lower value
[22] = S. cerevisiae deletion strains, locus YFR028C, strain CDC14, stronger effect = lower value
[23] = S. cerevisiae deletion strains, locus YGR040W, strain KSS1, stronger effect = lower value
[24] = S. cerevisiae deletion strains, locus YGR052W, strain FMP48, stronger effect = lower value
[25] = S. cerevisiae deletion strains, locus YGR092W, strain DBF2, stronger effect = lower value
[26] = S. cerevisiae deletion strains, locus YHR030C, strain SLT2, stronger effect = lower value
[27] = S. cerevisiae deletion strains, locus YHR079C, strain IRE1, stronger effect = lower value
[28] = S. cerevisiae deletion strains, locus YHR082C, strain KSP1, stronger effect = lower value
[29] = S. cerevisiae deletion strains, locus YHR205W, strain SCH9, stronger effect = lower value
[30] = S. cerevisiae deletion strains, locus YIL147C, strain SLN1, stronger effect = lower value
[31] = S. cerevisiae deletion strains, locus YJL095W, strain BCK1, stronger effect = lower value
[32] = S. cerevisiae deletion strains, locus YJL128C, strain PBS2, stronger effect = lower value
[33] = S. cerevisiae deletion strains, locus YJL157C, strain FAR1, stronger effect = lower value
[34] = S. cerevisiae deletion strains, locus YJR016C, strain ILV3, stronger effect = lower value
[35] = S. cerevisiae deletion strains, locus YJR066W, strain TOR1 (second series), stronger effect = lower value
[36] = S. cerevisiae deletion strains, locus YJR066W, strain TOR1, stronger effect = lower value
[37] = S. cerevisiae deletion strains, locus YKL048C, strain ELM1, stronger effect = lower value
[38] = S. cerevisiae deletion strains, locus YKL067W, strain YNK1, stronger effect = lower value
[39] = S. cerevisiae deletion strains, locus YKL101W, strain HSL1, stronger effect = lower value
[40] = S. cerevisiae deletion strains, locus YKL193C, strain SDS22, stronger effect = lower value
[41] = S. cerevisiae deletion strains, locus YKL203C, strain TOR2, stronger effect = lower value
[42] = S. cerevisiae deletion strains, locus YLR113W, strain HOG1, stronger effect = lower value
[43] = S. cerevisiae deletion strains, locus YLR133W, strain CKI1, stronger effect = lower value
[44] = S. cerevisiae deletion strains, locus YLR403W, strain SFP1, stronger effect = lower value
[45] = S. cerevisiae deletion strains, locus YML070W, strain DAK1, stronger effect = lower value
[46] = S. cerevisiae deletion strains, locus YMR001C, strain CDC5, stronger effect = lower value
[47] = S. cerevisiae deletion strains, locus YMR205C, strain PFK2 (second series), stronger effect = lower value
[48] = S. cerevisiae deletion strains, locus YMR277W, strain FCP1, stronger effect = lower value
[49] = S. cerevisiae deletion strains, locus YNL006W, strain LST8, stronger effect = lower value
[50] = S. cerevisiae deletion strains, locus YNL020C, strain ARK1, stronger effect = lower value
[51] = S. cerevisiae deletion strains, locus YNL161W, strain CBK1, stronger effect = lower value
[52] = S. cerevisiae deletion strains, locus YNL183C, strain NPR1, stronger effect = lower value
[53] = S. cerevisiae deletion strains, locus YNL207W, strain RIO2, stronger effect = lower value
[54] = S. cerevisiae deletion strains, locus YNL222W, strain SSU72, stronger effect = lower value
[55] = S. cerevisiae deletion strains, locus YNL307C, strain MCK1 (second series), stronger effect = lower value
[56] = S. cerevisiae deletion strains, locus YOL078W, strain AVO1, stronger effect = lower value
[57] = S. cerevisiae deletion strains, locus YOL136C, strain PFK27, stronger effect = lower value
[58] = S. cerevisiae deletion strains, locus YOR061W, strain CKA2, stronger effect = lower value
[59] = S. cerevisiae deletion strains, locus YOR119C, strain RIO1, stronger effect = lower value
[60] = S. cerevisiae deletion strains, locus YOR231W, strain MKK1, stronger effect = lower value
[61] = S. cerevisiae deletion strains, locus YOR329C, strain SCD5, stronger effect = lower value
[62] = S. cerevisiae deletion strains, locus YPL031C, strain PHO85, stronger effect = lower value
[63] = S. cerevisiae deletion strains, locus YPL153C, strain RAD53, stronger effect = lower value
[64] = S. cerevisiae deletion strains, locus YPL204W, strain HRR25, stronger effect = lower value
[65] = S. cerevisiae deletion strains, locus YPL209C, strain IPL1, stronger effect = lower value
[66] = S. cerevisiae deletion strains, locus YPL256C, strain CLN2, stronger effect = lower value
[67] = S. cerevisiae deletion strains, locus YPR025C, strain CCL1, stronger effect = lower value
[68] = S. cerevisiae deletion strains, locus YPR106W, strain ISR1, stronger effect = lower value
[69] = S. cerevisiae deletion strains, locus YPR111W, strain DBF20, stronger effect = lower value
[70] = S. cerevisiae deletion strains, strain NNK1, stronger effect = lower value
[71] = S. cerevisiae deletion strains, strain TSCII, stronger effect = lower value
[72] = S. cerevisiae deletion strains, locus YAL013W, strain DEP1, stronger effect = lower value
[73] = S. cerevisiae deletion strains, locus YBR229C, strain ROT2, stronger effect = lower value
[74] = S. cerevisiae deletion strains, locus YDR150W, strain NUM1, stronger effect = lower value
[75] = S. cerevisiae deletion strains, locus YEL061C, strain CIN8, stronger effect = lower value
[76] = S. cerevisiae deletion strains, locus YGR078C, strain PAC10, stronger effect = lower value
[77] = S. cerevisiae deletion strains, locus YHR087W, strain rtc3, stronger effect = lower value
[78] = S. cerevisiae deletion strains, locus YJR043C, strain POL32, stronger effect = lower value
[79] = S. cerevisiae deletion strains, locus YJR075W, strain HOC1, stronger effect = lower value
[80] = S. cerevisiae deletion strains, locus YKL190W, strain CNB1, stronger effect = lower value
[81] = S. cerevisiae deletion strains, locus YLR039C, strain RIC1, stronger effect = lower value
[82] = S. cerevisiae deletion strains, locus YLR058C, strain SHM2 (second series), stronger effect = lower value
[83] = S. cerevisiae deletion strains, locus YLR085C, strain ARP6, stronger effect = lower value
[84] = S. cerevisiae deletion strains, locus YLR262C, strain YPT6, stronger effect = lower value
[85] = S. cerevisiae deletion strains, locus YML094W, strain GIM5, stronger effect = lower value
[86] = S. cerevisiae deletion strains, locus YMR219W, strain ESC1, stronger effect = lower value
[87] = S. cerevisiae deletion strains, locus YMR263W, strain SAP30, stronger effect = lower value
[88] = S. cerevisiae deletion strains, locus YNL153C, strain GIM3, stronger effect = lower value
[89] = S. cerevisiae deletion strains, locus YNL298W, strain CLA4 (second series), stronger effect = lower value
[90] = S. cerevisiae deletion strains, locus YNL322C, strain KRE1, stronger effect = lower value
[91] = S. cerevisiae deletion strains, locus YNR030W, strain Alg12, stronger effect = lower value
[92] = S. cerevisiae deletion strains, locus YPL055C, strain LGE1, stronger effect = lower value
[93] = S. cerevisiae deletion strains, locus YPL241C, strain CIN2, stronger effect = lower value
[94] = S. cerevisiae deletion strains, locus YPR135W, strain CTF4, stronger effect = lower value
[95] = S. cerevisiae strains, strain wild type, stronger effect = lower value

Measured: normalized growth

O=C(NNC(=O)c1csc(-c2cccs2)n1)c1ccc(C(F)(F)F)cc1
inactive: [1] 0.972 | [2] 0.967 | [3] 0.955 | [4] 0.979 | [5] 0.965 | [6] 0.961 | [7] 0.958 | [9] 0.972 | [10] 0.946 | [12] 0.964 | [13] 0.961 | [14] 0.967 | [16] 0.75 | [17] 0.863 | [18] 0.967 | [19] 0.959 | [20] 0.964 | [21] 0.99 | [22] 0.949 | [23] 0.832 | [24] 0.779 | [28] 0.838 | [29] 0.695 | [30] 0.973 | [32] 0.948 | [34] 0.969 | [36] 0.486 | [37] 0.91 | [40] 0.963 | [41] 0.913 | [44] 0.884 | [45] 0.887 | [46] 0.949 | [48] 0.957 | [49] 0.96 | [51] 0.959 | [53] 0.955 | [54] 0.963 | [56] 0.966 | [57] 0.805 | [58] 0.821 | [59] 0.877 | [61] 0.959 | [64] 0.723 | [65] 0.964 | [67] 0.954 | [68] 0.959 | [69] 0.974 | [70] 0.974 | [71] 0.943
active: [8] 0.901 | [11] 0.657 | [15] 0.572 | [25] 0.154 | [26] 0.198 | [27] 0.181 | [31] 0.345 | [33] 0.612 | [35] 0.14 | [38] 0.713 | [39] 0.59 | [42] 0.677 | [43] 0.592 | [47] 0.666 | [50] 0.492 | [52] 0.5 | [55] 0.286 | [60] 0.29 | [62] 0.512 | [63] 0.57 | [66] 0.558

O=C(NCc1cccs1)c1csc(Cc2c(Cl)cccc2Cl)n1
inactive: [1] 0.986 | [2] 0.969 | [3] 0.972 | [4] 0.995 | [5] 0.979 | [6] 0.987 | [7] 0.969 | [8] 0.981 | [9] 0.987 | [10] 0.978 | [11] 0.992 | [12] 0.996 | [13] 0.971 | [14] 0.971 | [15] 0.978 | [16] 0.985 | [17] 0.996 | [18] 0.957 | [19] 0.98 | [20] 0.991 | [21] 0.988 | [22] 0.982 | [23] 0.994 | [24] 1.06 | [25] 0.95 | [26] 0.924 | [27] 0.992 | [28] 1.02 | [29] 0.988 | [30] 0.985 | [31] 1.01 | [32] 0.937 | [33] 0.998 | [34] 0.99 | [35] 0.98 | [36] 0.956 | [37] 1 | [38] 0.996 | [39] 1 | [40] 0.99 | [41] 1.07 | [42] 0.981 | [43] 0.99 | [44] 0.994 | [45] 1 | [46] 0.986 | [47] 1.01 | [48] 0.982 | [49] 0.987 | [50] 1.01 | [51] 0.994 | [52] 1.07 | [53] 0.981 | [54] 0.983 | [55] 1.01 | [56] 0.991 | [57] 1.01 | [58] 0.992 | [59] 1.03 | [60] 0.988 | [61] 0.985 | [62] 0.988 | [63] 0.994 | [64] 1 | [65] 0.988 | [66] 0.985 | [67] 0.982 | [68] 0.968 | [69] 0.965 | [70] 0.977 | [71] 0.986

FC(F)(F)c1ccc(-c2nc(-c3ccc4c(c3)OCCCO4)cs2)cc1
inactive: [72] 1.03 | [73] 1.01 | S. cerevisiae deletion strains, locus YCL061C, strain MRC1, stronger effect = lower value 0.99 | [8] 0.965 | S. cerevisiae deletion strains, locus YDL134C, strain PPH21, stronger effect = lower value 1 | [74] 1.01 | [75] 1.01 | [76] 1.01 | S. cerevisiae deletion strains, locus YGR229C, strain SMI1, stronger effect = lower value 1.01 | [26] 1.05 | [77] 1.03 | [78] 0.997 | [79] 1.02 | [80] 1.01 | [81] 1.07 | [82] 0.998 | [83] 1.1 | [84] 1.02 | [85] 1.04 | [86] 1.01 | [87] 0.988 | S. cerevisiae deletion strains, locus YMR307W, strain GAS1, stronger effect = lower value 0.987 | [88] 0.992 | [89] 1.02 | [90] 1.01 | [91] 1.01 | [92] 1.06 | [93] 1.03 | [94] 1.27 | [95] 1.01

CC(=O)c1csc(-c2ccc(C(F)(F)F)cc2)n1
active: [83] 0.762 | [93] 0.841
inactive: [72] 0.947 | [73] 0.965 | [8] 0.977 | [74] 0.977 | [75] 0.967 | [76] 0.949 | [26] 0.761 | [77] 0.964 | [78] 0.988 | [79] 0.928 | [80] 0.994 | [81] 0.882 | [82] 0.955 | [84] 0.943 | [85] 0.898 | [86] 0.977 | [87] 0.979 | S. cerevisiae deletion strains, locus YNL128W, strain TEP1, stronger effect = lower value 0.99 | [88] 0.954 | [89] 0.911 | [90] 0.971 | [91] 0.943 | [92] 0.892 | [94] 0.658 | [95] 0.997

Source: PubChem BioAssay AID1159580 (chemical genetic matrix, 2015)
